High-throughput results: PubChem BioAssay, National Center for Advancing Translational Sciences (NCATS)
Compounds with a hit are over-represented: about 7.3% of the library has one in this group of screens.
SMN2 splice enh – SMN2 splice variant enhancement | HEK293 SMN2-luciferase splicing reporter, luminescence, 30-36 h | AID 1458 | 210,000 compounds, 2.8% hits | Potency, µM (titrated, usually from 46.1 µM), inactives show at the highest dose activity change, positive = activation, most hits filed as activators; further: % of control where 0% means no effect; nearly all actives have a fitted effect of over 55% in size
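qHTS luciferase splicing reporter: luminescence rises when SMN2 exon 7 is included in transfected HEK293 cells. Compound exposure lasted 30-36 h at 37C, with 4.5 mM final sodium butyrate as control, followed by a ONE-Glo read.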
FLuc modulator – counter-screen for miR-21 project: firefly luciferase inhibitors or activators | P08659 | purified FLuc, Km substrates, luminescence inhibition | Potency, µM (top dose mostly 57.5 µM), inactives show top-dose activity change, negative = inhibition, actives largely listed as inhibitors | 360,000 compounds, 6.9% hits | AID 588342;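 further: plate controls were vehicle for no effect and reference inhibitor for full effect; nearly all actives have a fitted effect of over 55% in size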
Target sequence (P08659 whole entry, looked up): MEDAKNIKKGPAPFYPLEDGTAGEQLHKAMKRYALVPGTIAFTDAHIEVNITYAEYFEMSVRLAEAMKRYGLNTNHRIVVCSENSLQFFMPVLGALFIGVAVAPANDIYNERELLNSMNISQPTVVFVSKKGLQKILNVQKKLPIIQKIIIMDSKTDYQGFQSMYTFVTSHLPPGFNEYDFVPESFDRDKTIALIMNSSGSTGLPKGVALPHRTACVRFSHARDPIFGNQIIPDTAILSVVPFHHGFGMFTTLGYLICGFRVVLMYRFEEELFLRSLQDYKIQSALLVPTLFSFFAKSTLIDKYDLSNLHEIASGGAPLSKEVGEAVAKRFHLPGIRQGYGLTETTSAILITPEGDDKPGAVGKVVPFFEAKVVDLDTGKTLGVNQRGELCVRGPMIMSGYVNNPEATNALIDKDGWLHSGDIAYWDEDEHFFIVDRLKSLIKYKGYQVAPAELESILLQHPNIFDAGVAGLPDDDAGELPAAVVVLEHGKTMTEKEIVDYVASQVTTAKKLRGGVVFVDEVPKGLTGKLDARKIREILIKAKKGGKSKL
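Biochemical qHTS of compounds, final roughly 60 µM downward over six points, against 10 nM purified firefly luciferase using Km concentrations of substrates (10 uM D-luciferin, 10 uM ATP) in Tris acetate pH 7.5 buffer; luminescence output.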
Rab9 prom act – Rab9 promoter activation; Huh7 Rab9 promoter-luciferase reporter, luminescence, 24 h; Potency, µM (doses to about 9.22 µM), inactives show at the highest dose activation, negative = inhibition, actives largely listed as activators; 320,000 compounds, 2.8% hits; AID 485297; further: % of control where 0% means no effect; nearly all actives have a fitted effect of over 60% in size
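Promoter activation is measured as luciferase luminescence in Huh7 cells stably transfected with a Rab9 promoter–luciferase construct, following 24 h compound exposure at 37 °C and 10 min reagent incubation at ambient temperature.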
ELG1 genotoxic – inducers of genotoxicity in HEK293T ELG1-luciferase cells; HEK293T ELG1-luciferase reporter, luminescence, 16 h; Potency, µM (highest dose often 46 µM), inactives show at the highest dose activity change, positive = activation, actives largely listed as activators; 330,000 compounds, 1.3% hits; AID 504466; further: % of control where 0% means no effect; nearly all actives have a fitted effect of over 60% in size
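HEK293T cells expressing luciferase-tagged ELG1 were exposed to compound or DMSO vehicle for 16 hr at 37 °C and 5% CO2. Luciferase activity was then measured with ONE-Glo after 30 min at room temperature.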
uPA surface inh – blocks generation of uPA at the cell surface | cell surface uPA generation assay, qHTS | Potency, µM (top dose mostly 38.3 µM), without a hit: at the highest dose activity change, negative = inhibition, usual class: inhibitors | 330,000 compounds, 0.31% hits; active means well fitted inhibition curve with a large enough effect; inconclusive means small, poorly fitted or top-dose-only effect; inactive means no such curve, though single readings can be large or run the other way; tested in mouse RAW 264.7 cells; further: on the % scale 0 is the no-effect control and ±100 the full control effect; nearly all actives have a fitted effect of over 55% in size
NPC1 prom act – activates the NPC1 promoter; Huh7 NPC1 promoter luciferase reporter, 24 h; Potency, µM (doses to about 9.22 µM), inactives show top-dose activation, actives largely listed as activators; 320,000 compounds, 2.4% hits; AID 485313; further: % of control where 0% means no effect; nearly all actives have a fitted effect of over 60% in size
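Huh7 cells stably carrying NPC1 promoter–luciferase, plated in Opti-MEM with 10% FBS for 2 h, were exposed to compound in DMSO for 24 h at 37 °C; luciferase reagent was added for 10 min and luminescence read.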
* = called active by the depositor; ? = inconclusive; . = no result shown; ! = repeats disagree; [ ] = dose if it differs, or a comment. Unless noted, the call rests on the fitted dose curve; in most records, active means well fitted curve in the direction sought with a large enough effect; inconclusive means small, poorly fitted or top-dose-only effect, or another doubt; inactive means no such curve, though single readings can be large; an effect the other way counts as inactive or inconclusive. Potency means the concentration at half of the fitted maximal effect.

SMILES | SMN2 splice enh | FLuc modulator | Rab9 prom act | ELG1 genotoxic | uPA surface inh | NPC1 prom act
COc1cc(Cl)c(C)cc1NC(=O)COc1ccc(C)nc1[N+](=O)[O-] | . | -20% | 4µM* | 10% | 3% | ?
CCC(=O)Nc1cccc(-c2nc3ccccc3c(=O)o2)c1 | -10% | ? | 5% | -3% | 1% | -4%
Cc1cccc(-n2ncc3c(Nc4ccc(F)cc4)ncnc32)c1 | 11µM* | ? | 2.5µM* | 15µM* | 0% | ?
COCCCNC(=O)CCC(=O)Nc1ccc2nc(N3CCOCC3)cc(C)c2c1 | ? | ? | ? | 7% | -2% | 2%
O=C(Nc1cccnc1)c1cnn2cccnc12 | 31% | 4%[2.3 µM] | 9% | 5% | -24% | 4%
NS(=O)(=O)c1ccc(N=Nc2c(O)ccc3ccccc23)cc1 | 8% | -2% | 7% | -10% | -3% | 7%
CCC1(C)CC(=O)c2c(ccc3oc(C(=O)NCc4ccccc4)c(C)c23)O1 (centres undefined) | 22µM* | 9.5µM* | . | . | . | .
O=S(=O)(Nc1ccc(-c2cn3cccnc3n2)cc1)c1ccccc1 | 3% | ? | -8% | 1% | -1% | 0%
OCCC1CN(Cc2ccccc2-c2ccco2)CCN1Cc1ccccc1 (centres undefined) | . | -2% | -1% | -1% | -1% | -3%
COc1ccc(-c2cc(C(=O)NCCN3CCOCC3)c3ccccc3n2)cc1OC | . | ? | -3% | -6% | 4% | 0%
O=c1oc2ccccc2cc1-c1csc(Nc2nc3c(F)cccc3s2)n1 | -28% | -19% | -2% | 3% | 3% | 16%
COC(=O)c1sc(NC(=S)NC(=O)c2ccc(F)cc2)nc1C | -36% | 3% | ? | 10% | . | 27%
CC(=O)NNc1ncnc2c1cnn2-c1ccc(C)cc1 | . | ? | 5% | ? | 2% | -3%
O=C1NC(c2cccc(Br)c2)=N/C1=C\c1ccco1 | -13% | 11µM* | ? | 16% | -28% | ?
O=C(/C=C/NNC(=O)c1ccc(Cl)cc1)c1ccccc1 | 7% | ? | 1% | -4% | ? | -1%
COC(c1ccccc1)c1nnc(CCC(=O)N(C)CCCC2CCCC2)o1 (centres undefined) | . | ? | 6% | 4% | 1% | 2%
CC(C)(C)c1ccc(-c2nc(NCc3cccnc3)c3ccccc3n2)cc1 | 25µM* | 3.4µM* | 21% | ? | -10% | ?
O=C(NC1CCCCCC1)c1cc2ccccc2oc1=O | . | 2.7µM* | 2% | 13% | -4% | 3.2µM*
CSc1nc(O)c(C(c2ccc(OC(C)C)cc2)c2c(O)nc(SC)[nH]c2=O)c(=O)[nH]1 | . | . | . | . | -6% | .
CC(/C=N/NC(=O)Cc1cccs1)=C\c1ccccc1 | . | 2.7µM* | 3.5µM* | ? | 3% | ?
O=C(NCC1CCCO1)c1sc2cc(Cl)ccc2c1Cl (centres undefined) | 13µM* | 11µM* | 2µM* | ? | -3% | 3.2µM*
Oc1cccc(NC(=S)N=Nc2c(O)[nH]c3ccccc23)c1 | . | 19µM* | 22% | ? | 1% | 16%
O=C(/C=C/c1ccco1)N1CCc2ccccc21 | 10µM* | 2.1µM* | 0.79µM* | 1µM* | -14% | 1.8µM*
CC(C)Oc1ccc(C2CC(=O)N(c3cccc(/C=C/C(=O)O)c3)C2=O)cc1 (centres undefined) | . | 24µM* | -4% | 0% | 2% | 0%
CC(=O)N1N=C(c2ccc(C)cc2)CC1c1ccco1 (centres undefined) | 21% | ? | ? | ? | -2% | 22%
SMILES | SMN2 splice enh | FLuc modulator | Rab9 prom act | ELG1 genotoxic | uPA surface inh | NPC1 prom act
Cc1cccc(CNC(=O)c2ccc(NC(=O)N3CCSc4ccccc43)cc2)c1 | -7% | -1% | . | . | . | .
COc1ccc(-c2cc3ccc(OC(C)C(=O)O)cc3oc2=O)cc1 (centres undefined) | . | 27µM* | 27% | ? | ? | 22%
O=C(CCS(=O)(=O)c1ccccc1)N1CCN(c2ccccc2)CC1 | . | 12µM* | 1.6µM* | ? | 2% | 2.8µM*
CC(=O)OC[C@H]1O[C@@H](n2ncc(=O)[nH]c2=O)[C@H](OC(C)=O)[C@@H]1OC(C)=O | 10µM* | -2% | 1% | -13% | ? | -5%
COc1cn(CC(=O)Nc2cc(C)ccc2C)c(CN2CCCCC2)cc1=O | . | -4% | . | . | . | .
COC(=O)c1ccc(N=NN2CCCCCC2)cc1 | 13µM* | 6.7µM* | 3.2µM* | ? | -21% | 2.2µM*
COc1ccc(NC(=O)N2CCOc3ccc(Cl)cc32)cc1 | . | -15% | . | . | . | .
CC(C)(C)C(=O)Nc1nc2c(s1)CN(Cc1ccccc1)CC2 | ? | ? | 3.2µM* | ? | 4% | ?
COc1cccc(/C=N/NC(=O)c2[nH]nc3c2CCc2ccccc2-3)c1 | . | ? | -18% | 6% | -3% | -23%
COc1ccc(N2CCN(C(=O)CNC(=O)c3ccccc3Cl)CC2)cc1 | . | 2% | -10% | -7% | 0% | 0%
Cc1ccc2c(c1)N(C(=O)N1CCC(C(=O)NC3CCCCCC3)CC1)CC(C)O2 (centres undefined) | . | 7% | . | . | . | .
COc1ccccc1CNc1ccc(-c2nc(-c3ccncc3)no2)cc1[N+](=O)[O-] | . | -6% | . | . | . | .
COc1ccc(-n2ncc3c(NCCCN4CCOCC4)ncnc32)cc1 | -2% | 11µM* | ? | 9.2µM* | -22% | ?
c1cc2c(cc1Nc1nc(-c3ccc4c(c3)OCO4)cs1)OCCO2 | 4µM* | 4.3µM* | 2.8µM* | ? | 1% | 3.2µM*
Cc1nnc(N2CCCC(C(=O)NCCc3ccccc3)C2)c2nn(-c3ccccc3)c(C)c12 (centres undefined) | . | -16% | . | . | . | .
COc1cccc(CNC(=O)c2ccc(Cn3c(SCc4ccccc4)nc4cccnc43)cc2)c1 | . | 5.4µM* | . | . | . | .
COc1cc(/C=N\NC(=O)C2CC3C=CC2C3)ccc1O (centres undefined) | 13% | -18% | -2% | 3% | -4% | -3%
COc1ccccc1N1CCN(CC(=O)Nc2ccccc2C(=O)NCCc2ccccc2)CC1 | . | -9% | 10% | -3% | 3% | 17%
